Molecules are shown by their SMILES.

Drawing on ChEMBL document CHEMBL1961873, “Compounds: GSK PKIS; Assays: Nanosyn kinase panel” (2012), this text covers inhibition for eight compounds.

Assay [1] concerns the target Mitogen-activated protein kinase 3 (Homo sapiens) (UniProt P27361). Conditions: at 1 µM.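 Further: values are mean percent inhibition of MAPK3.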
For assay [2], the target named is SRSF protein kinase 3 (Homo sapiens) (UniProt Q9UPE1). Conditions: at 0.1 µM.
The target is the same in assay [3]. Conditions: at 1 µM.
Assay [4] addresses Mitogen-activated protein kinase 14 (Homo sapiens) (UniProt Q16539). Particulars: at 0.1 µM.
Assay [5] shares this target. Particulars: at 1 µM.
The target of assay [6] is Mitogen-activated protein kinase 11 (Homo sapiens) (UniProt Q15759). Conditions: at 0.1 µM.
Mitogen-activated protein kinase 11 (Homo sapiens), sequence (Q15759 whole entry): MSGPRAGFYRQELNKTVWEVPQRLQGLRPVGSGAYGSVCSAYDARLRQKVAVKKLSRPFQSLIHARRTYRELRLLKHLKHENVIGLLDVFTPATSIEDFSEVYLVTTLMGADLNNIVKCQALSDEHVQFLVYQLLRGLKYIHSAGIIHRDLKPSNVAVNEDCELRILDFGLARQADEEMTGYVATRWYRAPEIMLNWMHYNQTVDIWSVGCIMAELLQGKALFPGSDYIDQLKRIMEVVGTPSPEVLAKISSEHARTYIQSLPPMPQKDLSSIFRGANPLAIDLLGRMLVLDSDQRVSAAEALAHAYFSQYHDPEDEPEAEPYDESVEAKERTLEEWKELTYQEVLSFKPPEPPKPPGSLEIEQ
For assay [7] the target is unchanged. Particulars: at 1 µM.
In assay [8] the target is T1, Mitogen-activated protein kinase 13 (Homo sapiens) (UniProt O15264).
T1 sequence (whole entry): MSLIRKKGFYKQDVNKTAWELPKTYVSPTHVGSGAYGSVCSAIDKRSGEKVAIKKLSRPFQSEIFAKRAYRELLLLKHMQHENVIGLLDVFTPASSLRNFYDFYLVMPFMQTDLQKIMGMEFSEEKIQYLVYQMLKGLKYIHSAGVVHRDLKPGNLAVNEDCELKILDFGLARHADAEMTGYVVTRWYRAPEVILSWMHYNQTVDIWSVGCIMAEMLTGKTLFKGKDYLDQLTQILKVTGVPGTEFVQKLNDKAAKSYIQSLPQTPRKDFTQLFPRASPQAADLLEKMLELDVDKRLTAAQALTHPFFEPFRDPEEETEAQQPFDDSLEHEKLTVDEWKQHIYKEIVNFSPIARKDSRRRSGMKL
Conditions: at 0.1 µM.

Assay [9] has as its target T1, Mitogen-activated protein kinase 13 (Homo sapiens). Particulars: at 1 µM.
Assay [10] has as its target T2, Mitogen-activated protein kinase 12 (Homo sapiens) (UniProt P53778).
T2 sequence (whole entry): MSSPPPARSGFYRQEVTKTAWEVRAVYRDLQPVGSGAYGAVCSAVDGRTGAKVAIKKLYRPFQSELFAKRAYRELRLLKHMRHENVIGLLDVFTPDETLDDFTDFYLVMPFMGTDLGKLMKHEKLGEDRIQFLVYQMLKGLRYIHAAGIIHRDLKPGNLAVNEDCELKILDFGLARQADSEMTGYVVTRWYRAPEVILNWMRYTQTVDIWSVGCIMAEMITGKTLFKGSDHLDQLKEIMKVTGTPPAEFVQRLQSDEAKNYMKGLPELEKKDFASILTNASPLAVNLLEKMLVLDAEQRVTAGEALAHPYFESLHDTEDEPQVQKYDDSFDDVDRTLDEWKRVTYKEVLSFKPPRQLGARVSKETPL
Particulars: at 0.1 µM.

Assay [11] addresses T2, Mitogen-activated protein kinase 12 (Homo sapiens). Particulars: at 1 µM.
Assay [12] deals with SRSF protein kinase 1 (Homo sapiens) (UniProt Q96SB4). Conditions: at 0.1 µM.
SRSF protein kinase 1 (Homo sapiens), sequence (Q96SB4 whole entry): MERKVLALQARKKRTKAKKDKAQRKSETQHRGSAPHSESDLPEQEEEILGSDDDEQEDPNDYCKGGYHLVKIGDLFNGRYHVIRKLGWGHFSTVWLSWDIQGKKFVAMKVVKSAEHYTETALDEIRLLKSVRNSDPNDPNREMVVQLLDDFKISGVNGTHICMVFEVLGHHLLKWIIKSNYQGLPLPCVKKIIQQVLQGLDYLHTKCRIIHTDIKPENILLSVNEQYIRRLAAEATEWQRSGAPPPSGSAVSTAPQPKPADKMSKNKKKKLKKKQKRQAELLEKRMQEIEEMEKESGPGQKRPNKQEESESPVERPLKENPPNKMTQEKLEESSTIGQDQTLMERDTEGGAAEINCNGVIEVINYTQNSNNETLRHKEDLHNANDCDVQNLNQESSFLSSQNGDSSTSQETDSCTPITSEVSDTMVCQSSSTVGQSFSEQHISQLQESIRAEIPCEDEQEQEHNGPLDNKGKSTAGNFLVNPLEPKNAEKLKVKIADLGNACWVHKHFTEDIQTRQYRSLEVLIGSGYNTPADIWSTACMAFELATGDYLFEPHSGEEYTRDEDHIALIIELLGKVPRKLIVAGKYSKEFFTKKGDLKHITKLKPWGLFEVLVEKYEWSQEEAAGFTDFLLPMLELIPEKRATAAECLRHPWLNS
For assay [13] the target is unchanged. Particulars: at 1 µM.
Assay [14] addresses Phosphatidylinositol 4,5-bisphosphate 3-kinase catalytic subunit alpha isoform (Homo sapiens) (UniProt P42336). Conditions: at 0.1 µM.
Assay [15] shares this target. Particulars: at 1 µM.
Assay [16] concerns the target T3, Phosphatidylinositol 4,5-bisphosphate 3-kinase catalytic subunit delta isoform (Homo sapiens) (UniProt O00329).
T3 sequence (whole entry): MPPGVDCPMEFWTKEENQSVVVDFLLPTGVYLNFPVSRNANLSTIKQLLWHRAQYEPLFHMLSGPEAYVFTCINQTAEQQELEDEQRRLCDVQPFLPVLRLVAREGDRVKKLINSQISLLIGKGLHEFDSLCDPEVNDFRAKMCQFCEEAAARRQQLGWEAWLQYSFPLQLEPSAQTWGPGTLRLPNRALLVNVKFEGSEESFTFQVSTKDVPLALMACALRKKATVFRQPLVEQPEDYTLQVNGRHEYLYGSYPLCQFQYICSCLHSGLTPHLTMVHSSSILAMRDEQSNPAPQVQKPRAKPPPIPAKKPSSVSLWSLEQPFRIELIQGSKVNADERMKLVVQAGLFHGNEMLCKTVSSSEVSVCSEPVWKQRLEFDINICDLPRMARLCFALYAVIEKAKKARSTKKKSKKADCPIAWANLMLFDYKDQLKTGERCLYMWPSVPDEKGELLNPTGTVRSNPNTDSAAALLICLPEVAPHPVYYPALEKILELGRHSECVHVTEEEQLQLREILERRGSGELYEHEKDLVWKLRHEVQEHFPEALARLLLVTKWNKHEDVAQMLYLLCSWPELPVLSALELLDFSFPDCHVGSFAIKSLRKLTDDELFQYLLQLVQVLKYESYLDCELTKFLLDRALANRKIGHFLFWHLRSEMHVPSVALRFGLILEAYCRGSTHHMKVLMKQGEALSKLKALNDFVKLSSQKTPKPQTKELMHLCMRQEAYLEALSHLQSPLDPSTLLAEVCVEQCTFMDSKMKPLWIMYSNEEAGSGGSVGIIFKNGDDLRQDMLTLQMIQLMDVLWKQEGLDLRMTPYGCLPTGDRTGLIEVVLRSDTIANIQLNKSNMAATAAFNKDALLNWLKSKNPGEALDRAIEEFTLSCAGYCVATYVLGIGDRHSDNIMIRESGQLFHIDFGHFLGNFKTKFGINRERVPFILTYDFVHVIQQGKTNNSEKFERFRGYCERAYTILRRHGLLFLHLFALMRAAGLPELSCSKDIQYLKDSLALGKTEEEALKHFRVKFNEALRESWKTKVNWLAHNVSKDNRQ
Conditions: at 0.1 µM.

Assay [17] has as its target T3, Phosphatidylinositol 4,5-bisphosphate 3-kinase catalytic subunit delta isoform (Homo sapiens). Particulars: at 1 µM.
Assay [18] deals with Phosphatidylinositol 4-kinase beta (Homo sapiens) (UniProt Q9UBF8). Particulars: at 0.1 µM.
Phosphatidylinositol 4-kinase beta (Homo sapiens), sequence (Q9UBF8 2-816 limits assumed): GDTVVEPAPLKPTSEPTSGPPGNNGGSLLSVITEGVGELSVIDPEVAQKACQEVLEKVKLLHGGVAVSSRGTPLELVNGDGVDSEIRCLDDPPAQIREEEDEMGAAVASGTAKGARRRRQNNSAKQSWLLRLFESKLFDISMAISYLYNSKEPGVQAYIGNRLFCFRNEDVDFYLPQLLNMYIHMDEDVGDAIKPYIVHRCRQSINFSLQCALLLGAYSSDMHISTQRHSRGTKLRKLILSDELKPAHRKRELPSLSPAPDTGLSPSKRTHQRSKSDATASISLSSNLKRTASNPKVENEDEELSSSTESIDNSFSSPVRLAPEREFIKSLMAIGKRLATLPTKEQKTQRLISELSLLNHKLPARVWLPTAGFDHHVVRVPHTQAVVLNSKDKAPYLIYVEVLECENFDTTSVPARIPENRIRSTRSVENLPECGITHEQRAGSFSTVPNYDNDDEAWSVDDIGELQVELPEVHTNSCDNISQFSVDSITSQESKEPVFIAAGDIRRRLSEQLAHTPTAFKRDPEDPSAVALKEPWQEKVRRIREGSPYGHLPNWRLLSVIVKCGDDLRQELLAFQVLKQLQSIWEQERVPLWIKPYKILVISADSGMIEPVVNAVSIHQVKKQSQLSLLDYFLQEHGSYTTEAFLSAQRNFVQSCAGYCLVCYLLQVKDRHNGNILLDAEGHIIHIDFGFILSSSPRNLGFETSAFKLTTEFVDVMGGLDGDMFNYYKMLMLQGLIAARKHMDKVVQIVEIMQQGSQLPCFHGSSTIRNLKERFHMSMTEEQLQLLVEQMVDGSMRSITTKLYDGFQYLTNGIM
For assay [19] the target is unchanged. Particulars: at 1 µM.
Assay [20] has as its target Sphingosine kinase 1 (Homo sapiens) (UniProt Q9NYA1). Conditions: at 0.1 µM.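 Further: mean percent inhibition of SPHK1 activity, measured within the GSK PKIS screening panel.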

Mitogen-activated protein kinase 3 (Homo sapiens), sequence (P27361 whole entry): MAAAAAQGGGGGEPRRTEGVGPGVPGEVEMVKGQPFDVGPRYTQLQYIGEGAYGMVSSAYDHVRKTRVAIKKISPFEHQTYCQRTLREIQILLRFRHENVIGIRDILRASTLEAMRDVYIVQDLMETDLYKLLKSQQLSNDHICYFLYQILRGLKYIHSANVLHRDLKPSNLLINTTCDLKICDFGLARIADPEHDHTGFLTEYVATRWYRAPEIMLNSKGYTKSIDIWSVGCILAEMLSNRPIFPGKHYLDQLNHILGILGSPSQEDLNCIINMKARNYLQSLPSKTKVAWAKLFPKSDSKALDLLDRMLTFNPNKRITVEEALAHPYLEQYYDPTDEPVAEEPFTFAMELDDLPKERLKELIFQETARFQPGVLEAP
Sphingosine kinase 1 (Homo sapiens), sequence (Q9NYA1 whole entry): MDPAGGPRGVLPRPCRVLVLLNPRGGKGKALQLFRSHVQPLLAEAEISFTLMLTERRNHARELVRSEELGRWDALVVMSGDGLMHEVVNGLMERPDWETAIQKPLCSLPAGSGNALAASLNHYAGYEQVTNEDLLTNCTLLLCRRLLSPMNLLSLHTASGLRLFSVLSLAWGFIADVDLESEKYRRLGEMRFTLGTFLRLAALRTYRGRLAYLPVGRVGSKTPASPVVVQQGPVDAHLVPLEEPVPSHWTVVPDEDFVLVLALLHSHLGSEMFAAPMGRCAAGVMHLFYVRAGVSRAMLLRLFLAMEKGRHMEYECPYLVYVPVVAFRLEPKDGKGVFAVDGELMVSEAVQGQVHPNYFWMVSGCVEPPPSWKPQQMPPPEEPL
SRSF protein kinase 3 (Homo sapiens), sequence (Q9UPE1 whole entry): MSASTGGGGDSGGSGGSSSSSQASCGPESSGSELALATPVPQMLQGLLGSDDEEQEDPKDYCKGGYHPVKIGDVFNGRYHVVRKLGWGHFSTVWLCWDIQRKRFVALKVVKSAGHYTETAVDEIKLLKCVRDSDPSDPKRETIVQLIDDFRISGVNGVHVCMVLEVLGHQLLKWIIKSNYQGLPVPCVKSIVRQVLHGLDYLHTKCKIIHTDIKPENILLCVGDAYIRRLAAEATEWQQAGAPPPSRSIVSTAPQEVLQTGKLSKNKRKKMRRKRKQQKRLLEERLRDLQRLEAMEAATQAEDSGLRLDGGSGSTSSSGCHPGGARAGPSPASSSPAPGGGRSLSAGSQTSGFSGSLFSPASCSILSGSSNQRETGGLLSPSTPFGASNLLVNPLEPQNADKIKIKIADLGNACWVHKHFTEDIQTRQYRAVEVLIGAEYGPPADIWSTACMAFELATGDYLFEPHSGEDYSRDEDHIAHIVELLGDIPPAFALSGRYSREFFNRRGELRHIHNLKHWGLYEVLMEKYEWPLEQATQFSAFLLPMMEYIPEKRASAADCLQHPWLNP
Mitogen-activated protein kinase 14 (Homo sapiens), sequence (Q16539 whole entry): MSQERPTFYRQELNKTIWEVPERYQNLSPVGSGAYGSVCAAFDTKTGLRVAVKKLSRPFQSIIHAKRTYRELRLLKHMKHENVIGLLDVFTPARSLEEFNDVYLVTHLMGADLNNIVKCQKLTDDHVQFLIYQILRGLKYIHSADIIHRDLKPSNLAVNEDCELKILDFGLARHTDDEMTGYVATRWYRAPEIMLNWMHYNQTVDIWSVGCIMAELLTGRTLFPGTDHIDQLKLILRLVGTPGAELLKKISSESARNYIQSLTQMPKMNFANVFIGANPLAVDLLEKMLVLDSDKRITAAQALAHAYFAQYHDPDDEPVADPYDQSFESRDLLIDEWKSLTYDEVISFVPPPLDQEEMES
Phosphatidylinositol 4,5-bisphosphate 3-kinase catalytic subunit alpha isoform (Homo sapiens), sequence (P42336 whole entry, canonical isoform): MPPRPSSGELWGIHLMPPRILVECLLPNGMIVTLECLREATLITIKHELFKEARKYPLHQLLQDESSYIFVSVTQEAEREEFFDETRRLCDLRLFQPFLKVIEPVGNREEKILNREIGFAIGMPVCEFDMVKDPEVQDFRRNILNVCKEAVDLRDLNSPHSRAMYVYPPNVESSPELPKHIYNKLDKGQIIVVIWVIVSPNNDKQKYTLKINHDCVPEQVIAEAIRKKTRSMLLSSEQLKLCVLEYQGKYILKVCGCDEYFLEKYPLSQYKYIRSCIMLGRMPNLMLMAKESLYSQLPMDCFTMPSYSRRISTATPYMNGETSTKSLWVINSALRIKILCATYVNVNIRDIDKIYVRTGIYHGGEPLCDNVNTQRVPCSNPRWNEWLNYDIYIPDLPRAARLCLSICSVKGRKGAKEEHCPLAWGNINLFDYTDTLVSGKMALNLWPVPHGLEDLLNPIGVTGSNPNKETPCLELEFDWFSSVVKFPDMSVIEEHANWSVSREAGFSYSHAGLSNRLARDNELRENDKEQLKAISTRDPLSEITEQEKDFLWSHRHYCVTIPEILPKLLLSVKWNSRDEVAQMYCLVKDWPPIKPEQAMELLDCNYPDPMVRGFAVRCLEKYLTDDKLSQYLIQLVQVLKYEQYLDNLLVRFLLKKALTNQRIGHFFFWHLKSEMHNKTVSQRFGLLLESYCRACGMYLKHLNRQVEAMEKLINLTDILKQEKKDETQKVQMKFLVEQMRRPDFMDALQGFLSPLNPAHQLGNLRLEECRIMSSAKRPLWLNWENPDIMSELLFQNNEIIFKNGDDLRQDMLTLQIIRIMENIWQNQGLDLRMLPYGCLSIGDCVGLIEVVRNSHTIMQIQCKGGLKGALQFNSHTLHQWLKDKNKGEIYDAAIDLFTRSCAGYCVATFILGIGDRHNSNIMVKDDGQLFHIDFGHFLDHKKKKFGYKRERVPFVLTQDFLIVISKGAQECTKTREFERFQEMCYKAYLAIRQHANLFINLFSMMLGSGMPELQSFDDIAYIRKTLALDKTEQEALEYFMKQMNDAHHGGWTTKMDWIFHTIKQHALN

One may read the inhibition as the change of the read-out against control, counted positive when it falls. On to `CN1CCN(CCCNc2nc3ccc(Oc4ccc(NC(=O)Nc5cc(C(F)(F)F)ccc5F)cc4)cc3[nH]2)CC1`, for which the inhibition came out at 0.83% in [1]; 2.09% in [2]; 4.1% in assay [3]; 8.14% in assay [4]; 51.8% in assay [5]; 5.1% in [6]. In addition, the inhibition in assay [7] is 22.1%; in [8], 0.46%; in assay [9] it was 1.31%; in assay [10], -0.38%; in [11] it was 1.58%; in [12] it was -1.48%. In addition, the inhibition was -3.44% in assay [13]; 2.13% in assay [14]; 0.9% in assay [15]; 1.3% in assay [16]; 7.49% in [17]; 1.45% in assay [18]. The inhibition is -2.72% in [19] and -1.28% in assay [20].

Regarding `COc1ccc2cc(-c3c(-c4ccncc4)nc(-c4ccc(S(C)(=O)=O)cc4C)n3C)ccc2c1`, the inhibition in assay [1] is 2.57%; in assay [2], -1.96%; in assay [3], -4.7%; in assay [4], 14.2%; in assay [5], 17.3%; in assay [6], 2.54%. For the same compound, the inhibition in assay [7] is 11%; in [8] it was 2.15%; in [9] it was 5.04%; in assay [10], 3.44%; in assay [11], 3.33%; in assay [12], -2.04%. Also, the inhibition is -2.87% in assay [13]; 3.62% in [14]; 3.55% in [15]; 1.31% in assay [16]; 1.59% in assay [17]; 0.34% in [19]. In addition, the inhibition in [20] turned out to be 2.55%.

On to `Fc1ccc(-c2ncn(C3CCNCC3)c2-c2ccnc(Oc3ccc(Oc4ccccc4)cc3)n2)cc1`, for which the inhibition is 5.57% in assay [1]; 4.51% in assay [2]; -0.81% in [3]; -3.18% in assay [12]; -2.43% in assay [13]; 3.74% in assay [14]. Besides, the inhibition in assay [15] is 2.92%; in assay [16], -0.16%; in assay [17], 2.82%; in assay [18], -2.22%; in assay [19] it was 5.8%; in assay [20], 1.17%.

Turning to `Fc1ccc(-c2ncn(CCCN3CCOCC3)c2-c2ccncc2)cc1`, the inhibition was 1.77% in assay [1]; -0.25% in assay [2]; -0.76% in assay [3]; 7.39% in assay [4]; 48% in assay [5]; 3.21% in assay [6]. The inhibition in [7] is 8.94%; in assay [8], 0.12%; in [9], -0.39%; in assay [10] it was 0.95%; in assay [11] it was 0.4%; in assay [12], 0.27%. Besides, the inhibition in assay [13] was -5.35%; in [14] it was -0.43%; in assay [15], 0.51%; in assay [16] it was 1.59%; in assay [17], 2.95%; in assay [18] it was -1.68%. Further, the inhibition in assay [19] was -0.65%; in assay [20] it was 1.13%.

Take `Cc1ccc(C(=O)NC2CCC2)cc1-c1ccc(C(=O)NCC2CC2)cc1`: the inhibition was 2.32% in [1]; -2.8% in assay [2]; -1.15% in assay [3]; 10.7% in [6]; 48.2% in assay [7]; 1.41% in assay [8]. Moreover, the inhibition in [9] is 2.78%; in [10] it was 3.67%; in [11], 1.52%; in [12], -1.15%; in assay [13], -3.91%; in [14], 1.03%. Also, the inhibition in assay [15] is 2.46%; in [16], 0.19%; in assay [17], 3.4%; in [18], -3.28%; in assay [19], 0.35%; in assay [20], 0.24%.

As for `N#Cc1ccc(Oc2nccc(-c3c(-c4ccc(F)cc4)ncn3C3CCNCC3)n2)cc1`, the inhibition in assay [1] was 6.42%; in assay [2], -1.55%; in assay [3] it was -0.03%; in assay [12] it was -3.52%; in [13], -3.38%; in [14] it was 5.16%. Also, the inhibition in [15] was found to be 19.6%; in [16], 2.8%; in assay [17] it was 17.6%; in [18], 1.26%; in assay [19], 1.85%; in [20] it was 0.59%.

For the compound `Fc1ccc(-c2ncn(C3CCNCC3)c2-c2ccnc(Oc3ccc(F)c(F)c3)n2)cc1`, the inhibition in [1] was 6.51%; in [2], -3.83%; in [3], -1.43%; in assay [12] it was -3.26%; in assay [13], -1.49%; in assay [14], 3.43%. Moreover, the inhibition in [15] is 3.41%; in [16], 1.7%; in [17] it was 3.53%; in assay [18], -1.47%; in assay [19], 1.86%; in assay [20] it was 1.28%.

Turning to `CN(C)CCCNc1nccc(-c2c(-c3ccc(F)cc3)nn3cc(C(F)(F)F)ccc23)n1`, the inhibition stood at 2.96% in assay [1]; 2.1% in assay [2]; 6.95% in assay [3]; 17.8% in assay [4]; 67.8% in assay [5]; 5.1% in [6]. The inhibition was 17.9% in assay [7]; 1.74% in assay [8]; 5.4% in assay [9]; 0.47% in assay [10]; 5.27% in [11]; -0.17% in assay [12]. Also, the inhibition in assay [13] was -0.01%; in [14], 0.79%; in [15], 0.02%; in assay [16], 2.6%; in [17], 2%; in [18], -3.83%. Further, the results for the inhibition in assay [19] and in assay [20] were 11.1% and 0%, respectively.
